These results are taken from PubChem BioAssay AID2147 (National Center for Advancing Translational Sciences (NCATS), 2009).

SMILES strings stand for the structures. About 3,600 (1.6%) of roughly 230,000 compounds were called active. Roughly 15% stayed inconclusive and do not appear here. For the sample, actives were picked, then their nearest neighbours and some compounds at random. A number with no mark means an inactive call. Calls come from the whole dose curve; as a rule, active = well fitted inhibition curve with a large enough effect (not every such curve was filed as active); inconclusive = small, poorly fitted or top-dose-only effect, or another doubt; inactive = no such curve, though single readings can be large or run the other way.
Note: nearly all actives have a fitted effect of over 50% in size.
Potency is the fitted concentration of half-maximal effect.
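Throughout, for activity change, negative = inhibition: 0% = wells with enzyme and -100% = buffer wells without enzyme.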

For the assay, the target named is Lysine-specific demethylase 4E (Homo sapiens) (UniProt B2RXH2). As to the kind of experiment: qHTS Assay for Inhibitors of Human Jumonji Domain Containing 2E (JMJD2E). As to conditions: JMJD2E catalytic domain, FDH-coupled NADH fluorescence (FDH is formaldehyde dehydrogenase); series mostly up to 57.1 µM; activity change, negative = inhibition: at the top concentration.
Chain of Lysine-specific demethylase 4E (Homo sapiens) (B2RXH2 1-337 limits assumed): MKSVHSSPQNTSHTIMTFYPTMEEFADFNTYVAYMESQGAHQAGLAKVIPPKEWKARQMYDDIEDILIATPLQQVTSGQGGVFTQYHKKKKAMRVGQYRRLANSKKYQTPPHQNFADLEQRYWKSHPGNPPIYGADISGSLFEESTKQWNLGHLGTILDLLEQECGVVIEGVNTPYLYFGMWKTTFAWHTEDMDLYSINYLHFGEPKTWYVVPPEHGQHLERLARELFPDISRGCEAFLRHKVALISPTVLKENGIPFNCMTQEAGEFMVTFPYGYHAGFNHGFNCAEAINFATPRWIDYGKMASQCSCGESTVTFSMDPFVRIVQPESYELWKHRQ
With `COc1ccc(/C=C/C(=O)Nc2ccc(C)cc2)cc1S(=O)(=O)N1CCOCC1`, the “activity change, negative = inhibition” value was 1.97%. On the same count and under the same terms, then `CC(=O)Nc1nc2c(s1)C(=O)NCC(C)(C)C2`, with 6.1%. The same measure, in the same setting: then `O=C(Nc1cccc(S(=O)(=O)NC2=NCCC2)c1)C1CCCCC1`, with 3.5%; and `CCn1cc(C(=O)NCC2CCCO2)c(=O)c2cc(S(=O)(=O)N3CCCCC3)ccc21` (stereo unspecified), with -1.81%; and `O=C1CSC(=S)N1/N=C/c1ccc(O)c([N+](=O)[O-])c1`, with -16.3%. `c1ccc(CSc2nnc(-c3ccco3)c(-c3ccco3)n2)cc1`: the Potency was 7.94 µM (active). In the case of `CCOc1ccccc1/C=c1\sc2nc(-c3ccco3)nn2c1=O`, the “activity change, negative = inhibition” value was 4.2%. Turning to `O=C1CC(Sc2ncn[nH]2)C(=O)N1c1ccccc1` (stereo unspecified), the Potency is 2.24 µM (active). `Cc1ccc(C(=O)NC(=S)NCCN2CCOCC2)cc1`: the “activity change, negative = inhibition” value is 6.9%. Same read-out and setting: the same measure for `O=C(CNc1ccc(F)cc1F)NC(=O)NCc1ccco1`: -10.3%; for `C=CCN(C(=O)Nc1ccc2c(c1)nc(C)n2C)c1ccccc1`: 1.69%. `OCC1(Cc2ccccc2C(F)(F)F)CCN(Cc2ccncc2)CC1`: the “activity change, negative = inhibition” value was -22.4%. Turning to `COc1ccc2c(=O)cc(-c3ccccc3)oc2c1O`, the “activity change, negative = inhibition” value is -1.03%. In the case of `CN1CCN(C2=NCCO2)CC1`, the “activity change, negative = inhibition” value was 11.8%.

With `COc1ccc(-c2csc(Nc3ccc(O)cc3)n2)cc1`, the “activity change, negative = inhibition” value is -1.49%. Consider `COCCNC(=O)/C(C#N)=C/c1cccc(OCc2ccccc2)c1`, for which the “activity change, negative = inhibition” value is -8.01%. In the case of `Cc1ccc(N2C(=O)CC(Sc3ncn[nH]3)C2=O)cc1` (stereo unspecified), the Potency is 2.51 µM (active).

`c1ccc(C2c3[nH]c4ccccc4c3CCN2Cc2cccn2-c2cccnc2)nc1` (stereo unspecified): the Potency was 14.1 µM (active). With `CN(C(=O)CCn1c(=S)oc2ccccc21)C1CCCCC1`, the “activity change, negative = inhibition” value is 2.53%. As for `Nc1nonc1-n1nnc(C(=O)N/N=C/c2cc(Br)ccc2O)c1CSC1=NCCS1`, the Potency was 20 µM (active).

In the case of `Fc1ccc(N2CCN(Cc3cnc(Oc4ccc(Br)cc4)s3)CC2)cc1`, the “activity change, negative = inhibition” value is -5.18%. Still for that read-out and setting: the same measure for `O=C(/C=C/c1ccc(Cl)c([N+](=O)[O-])c1)c1cccnc1`: 4.53%; for `O=C(COC(=O)c1ccc[nH]c1=O)Nc1ccc2c(c1)OC(F)(F)O2`: -31.1%; for `NC(=O)C1=C[C@H](c2csc3ccccc23)C[C@H](OCc2ccc(CO)cc2)O1`: -6.28%. The same measure, in the same setting: then `Cc1c(CCO)sc[n+]1CC(=O)OC12CC3CC(CC(C3)C1)C2`, with 2.74%. `Cc1ccc(NC(=O)/C(=C\c2ccccc2)NC(=O)c2ccco2)cc1`: the “activity change, negative = inhibition” value was 8.1%. On the same count and under the same terms, the same measure for `CC(C)N1CCC(=NNc2ccc([N+](=O)[O-])cc2S(=O)(=O)N2CCOCC2)CC1`: -24.1%; for `CCOC(=O)c1ccc(N=C2SC(C(=O)NC)CC(=O)N2CCc2ccccc2)cc1` (stereo unspecified): -2.87%.

Take `CCN1/C(=C/c2ccc3ccc(C)cc3[n+]2CC)Sc2ccccc21`: the “activity change, negative = inhibition” value was -7.04%. Still for that read-out and setting: then `COc1ccc(CN2C(=O)C(C)S/C2=N/N=C/c2ccco2)cc1` (stereo unspecified), with 8.02%.

As to `O=c1ccnc(Nc2ccc(Cl)cc2)[nH]1`, the “activity change, negative = inhibition” value was 3.06%.

Take `NC(=O)c1ccc(NC(=O)COC(=O)c2c3c(nc4ccccc24)/C(=C\c2ccc4c(c2)OCO4)CCC3)cc1`: the Potency was 3.16 µM (active). As for `O=C(Nc1cc(N2CCOCC2)ncn1)NC1(C(F)(F)F)Oc2ccc(Cl)cc2O1` (stereo unspecified), the Potency is 14.1 µM (active). For the compound `Oc1ccc(CNc2ccccc2O)cc1`, the Potency was 15.8 µM (active). With `COC(=O)N(NC(=O)C(O)(C(C)C)C(C)C)c1ccccc1`, the “activity change, negative = inhibition” value was 2.87%.

With `O=C(NCC(c1cccs1)N1CCOCC1)c1cc(-c2ccccn2)nc2ccccc12` (stereo unspecified), the “activity change, negative = inhibition” value was -21.6%.

For `Cc1ccc(CN2CCN(Cc3cn(C)nc3-c3ccccc3)CC2CCO)o1` (stereo unspecified), the “activity change, negative = inhibition” value was -0.595%.

Consider `Cc1cc(C)nc(S/C=C/C(=O)c2ccccc2)n1`, for which the “activity change, negative = inhibition” value was 10%. Turning to `Oc1cc(O)c2c(c1)OC(c1ccc(O)c(O)c1)C(O)C2` (stereo unspecified), the Potency was 11.2 µM (active).

Turning to `Cc1ccc(C)c(SCc2nc3sc(C(=O)O)c(C)c3c(=O)[nH]2)c1`, the “activity change, negative = inhibition” value is -5.22%. On the same count and under the same terms, then `Cc1[nH]n(C)c(=O)c1N=Nc1ccc(S(C)(=O)=O)cc1`, with -23.4%. Consider `O=C(Nc1ccc(S(=O)(=O)Nc2nccs2)cc1)c1cccc(S(=O)(=O)N2CCOCC2)c1`, for which the “activity change, negative = inhibition” value is -2.79%. Same read-out and setting: the same measure for `O=C1CCN(C(=S)NCCc2ccccc2)CC1`: 2.72%. For the compound `Cc1c(C)c(C)c2[nH]c(=S)[nH]c2c1C`, the “activity change, negative = inhibition” value was 5.54%. On the same count and under the same terms, the same measure for `C#CCNc1ccc(C(=O)OCC)cc1`: -3.79%; for `S=C(NCCc1ccccc1)N1CCCCC1`: 0.522%. Consider `Cc1cc(N2CCN(c3ccc(F)cc3)CC2)n2ncnc2n1`, for which the “activity change, negative = inhibition” value is 4.37%. For `O=c1c(O)c(Br)ccc2c(Br)c(O)c(O)c(O)c12`, the Potency is 7.08 µM (active).

In the case of `Cc1ccc(C(=O)NCCNC(=O)c2ccccc2)cc1`, the “activity change, negative = inhibition” value is -3.49%.

Regarding `O=C1CCCC(O)=C1N=Nc1ccc(S(=O)(=O)N2CCOCC2)cc1`, the “activity change, negative = inhibition” value was -24.2%. On to `Cc1ccc(C(=O)NC(=S)Nc2ccccc2C)cc1`, for which the “activity change, negative = inhibition” value was -6.18%. The same measure, in the same setting: the same measure for `N/C(=N\OC(=O)Nc1ccccc1)c1ccno1`: -3.04%; for `c1ccc(-c2nnc(N3CCOCC3)c3ccccc23)cc1`: -2.56%. Consider `Cc1ccc(C(=O)NCC(=O)OCC(=O)Nc2cccc(S(=O)(=O)N3CCCC3)c2)cc1C`, for which the “activity change, negative = inhibition” value was 2.45%.

Consider `CCC(C)c1ccc(O)c(/C=N/O)c1` (stereo unspecified), for which the “activity change, negative = inhibition” value is -5.09%. The same measure, in the same setting: the same measure for `Cc1nc2cccnc2nc1C`: 1.81%. For `NC(=O)C1=C[C@@H](c2csc3ccccc23)C[C@@H](OCc2ccc(CO)cc2)O1`, the Potency is 22.4 µM (active). As for `Oc1cc2c(cc1O)CN(C(=S)NCCc1ccc(Cl)cc1)CCC2`, the Potency was 28.2 µM (active). Turning to `O=C(CCS(=O)(=O)c1ccccc1Cl)Nc1ccc(S(=O)(=O)Nc2ncccn2)cc1`, the “activity change, negative = inhibition” value is -0.745%. For `Cc1ccc(/C=N/NC(=O)CSc2nc3ccccc3o2)cc1`, the “activity change, negative = inhibition” value was 1.12%. Turning to `COc1cccc([C@@H]2Oc3ccc(Br)cc3C(=O)[C@H]2OC(=O)NCc2ccc3c(c2)OCO3)c1`, the “activity change, negative = inhibition” value was -24.1%.

Turning to `CCOC(=O)/C(C#N)=C/c1ccc(N2CCCCC2)cc1`, the “activity change, negative = inhibition” value was -5.46%.

Take `Nc1cccc(S(=O)(=O)Nc2ccc(SC(F)F)cc2)c1`: the “activity change, negative = inhibition” value was 0.195%. Still for that read-out and setting: the same measure for `COc1cc(/C=C2/C(=O)NN(c3ccc(F)cc3)C2=O)cc([N+](=O)[O-])c1O`: -19.9%; for `COc1cccc(N2C(=O)CC(N3CCc4ccccc4C3)C2=O)c1` (stereo unspecified): -5.44%. The same measure, in the same setting: then `O=C(CCCN1C(=O)/C(=C/c2ccco2)SC1=S)Nc1ccccc1`, with -7.15%. Regarding `CCc1c(C)[nH]c(=S)c(C#N)c1C`, the Potency is 20 µM (active). Regarding `Cc1cc(=O)[nH]c(SCC(N)=O)c1C#N`, the “activity change, negative = inhibition” value was 0.748%. In the case of `O=C(CCN1CCCCC1)N=Nc1c(O)[nH]c2ccccc12`, the “activity change, negative = inhibition” value was 4.17%. As to `COc1ccc(OCc2n[nH]c(=S)n2N)cc1`, the Potency was 15.8 µM (active). Regarding `COc1cccc(/C=N/NC(=O)c2[nH]nc3c2CCc2ccccc2-3)c1O`, the “activity change, negative = inhibition” value is -6.09%. On the same count and under the same terms, then `COc1ccc(OC)c(-n2c(-c3ccn[nH]3)n[nH]c2=S)c1`, with 3.77%; and `CCOC(=O)CSc1nc(C)c(Oc2ccc(Cl)cc2Cl)c(=O)[nH]1`, with 3.14%. Same read-out and setting: then `COC(=O)C1=C(N)Oc2cc(C)[nH]c(=O)c2C1c1ccc(Cl)cc1` (stereo unspecified), with 8.59%; and `O=c1cnnc(Nc2ccccc2)[nH]1`, with 3.57%. Regarding `CN1CCN(c2ncc3c(n2)CC(c2ccccc2F)CC3=O)CC1` (stereo unspecified), the “activity change, negative = inhibition” value is 8.1%.
